A short description of experiment [1]: qHTS assay to identify aromatase inhibitors - cell viability counter screen (AID 743084).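 Note: cells stimulated with testosterone during compound exposure; nearly all actives have a fitted effect of over 55% in size.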 Note: potency is the fitted concentration of half-maximal effect.
Experiment [2] addresses Aryl hydrocarbon receptor (Homo sapiens) (UniProt P35869). In words: qHTS assay to identify small molecule that activate the aryl hydrocarbon receptor (AhR) signaling pathway (AID 743085).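 For activation: HG2L7.5c1 human HepG2 liver cells with stably integrated DRE-driven firefly reporter; series mostly up to about 70 µM.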 Note: nearly all actives have a fitted effect of over 15% in size. Note: potency is the fitted concentration of half-maximal effect. In short, it runs like this:
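Measured in HG2L7.5c1 cells: CellTiter-Fluor signal (30 min incubation, 37C) for viability, then luciferase luminescence (30 min, room temperature). Compound contact time was 24 h at 37C, following a 5 h pre-incubation.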
In general terms: qHTS replaces the single test concentration by a dilution series.

A short description of experiment [3]: qHTS assay to identify small molecule that activate the aryl hydrocarbon receptor (AhR) signaling pathway - cell viability counter screen (AID 743086). Note: series mostly up to about 70 µM; nearly all actives have a fitted effect of over 45% in size. In short, it runs like this: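 Cytotoxicity counter screen: CellTiter-Fluor signal (30 min, 37 C) in 4000 HepG2 cells/well carrying the DRE-luciferase reporter, following 24 h compound exposure at 37 C.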
For experiment [4], the target named is Peroxisome proliferator-activated receptor gamma (Homo sapiens) (UniProt P37231). In words: qHTS assay to identify small molecule antagonists of the peroxisome proliferator-activated receptor gamma (PPARg) signaling pathway (AID 743191; calls by dose curve; note: series mostly up to about 63 µM; nearly all actives have a fitted effect of over 30% in size). In a few lines: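 Beta-lactamase reporter under UAS control in HEK293H PPARg-bla cells; compound treatment 17 h at 37C. Read-out: fluorescence intensity after 1 h room-temperature incubation with LiveBLAzer B/G FRET substrate.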

The nature of experiment [5]: qHTS assay to identify small molecule antagonists of the peroxisome proliferator-activated receptor gamma (PPARg) signaling pathway - cell viability counter screen (AID 743194). Note: nearly all actives have a fitted effect of over 55% in size. In short, it runs like this:
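Viability was measured as CellTiter-Glo luminescence in GeneBLAzer PPARg UAS-bla HEK293H cells. These cells had been exposed 17 h at 37 C to compounds together with rosiglitazone at 50 nM final, with the beta-lactamase readout taken in the same wells.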

Experiment [6] can be described thus: qHTS assay for small molecule agonists of the antioxidant response element (ARE) signaling pathway (AID 743202; active = well fitted activation curve with a large enough effect in the signal ratio in the repeat runs, not every such curve was filed as active; the % refers to the signal ratio; note: potency is the fitted concentration of half-maximal effect). In a few lines: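 Quantitative high-throughput format in HepG2 cells bearing an integrated ARE-beta-lactamase reporter. Compound exposure lasted 16 h at 37 C, and fluorescence was read 2 h after adding LiveBLAzer B/G substrate at room temperature.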

Experiment [7] can be described thus: qHTS assay for small molecule agonists of the antioxidant response element (ARE) signaling pathway - cell viability counter screen (AID 743203; calls by dose curve; note: nearly all actives have a fitted effect of over 55% in size). In short, it runs like this: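 Compounds in DMSO were pinned onto ARE-bla HepG2 cells plated 5 hrs earlier at 2,000 cells/well. Sixteen hours later at 37C/5% CO2, CellTiter-Glo was added and luminescence measured after 30 min at room temperature.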

Experiment [8] in a line: qHTS assay for small molecule activators of the heat shock response signaling pathway - cell viability counter screen (AID 743209). Note: nearly all actives have a fitted effect of over 50% in size. In short, it runs like this: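 Counter screen for cytotoxicity in HeLa HSE-bla reporter cells. Treatment was 5 h at 37 C; viability was detected by luminescent ATP assay (CellTiter-Glo) in the same wells as the beta-lactamase read.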
Experiment [9] in a line: qHTS assay for small molecule activators of the heat shock response signaling pathway (AID 743210; active = well fitted activation curve with a large enough effect in the signal ratio in the repeat runs, with a control signal flat, not every such curve was filed as active; the % refers to the signal ratio;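 note: HeLa cells with beta-lactamase reporter driven by heat shock elements; series mostly up to about 63 µM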). In short, it runs like this: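 HeLa HSE-bla cells, overnight plating; cpd in DMSO 5 h, 37 C; LiveBLAzer B/G FRET substrate 2.5 h RT; fluorescence intensity read.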
Experiment [10] has as its target Peroxisome proliferator-activated receptor gamma (Homo sapiens) (UniProt P37231). In words: qHTS assay to identify small molecule agonists of the peroxisome proliferator-activated receptor gamma (PPARg) signaling pathway (AID 743094; active = well fitted activation curve with a large enough effect in the signal ratio in the repeat runs, not every such curve was filed as active; the % refers to the signal ratio). In a few lines: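 Following 5 h plating at 37C, PPARg-bla HEK293H cells receive compound or DMSO for 17 h; fluorescence intensity is recorded after LiveBLAzer B/G loading for 1 h at room temperature.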

Each structure is given as a SMILES string. Records with an inconclusive call do not appear. The source made the active and inactive calls. Unless noted, calls come from the whole dose curve; as a rule, active = well fitted curve in the direction sought with a large enough effect in the repeat runs; inconclusive = weak or mixed curves; inactive = no such curve, though single readings can be large; an effect the other way counts as inactive or inconclusive.

Sequence of Peroxisome proliferator-activated receptor gamma (Homo sapiens) (P37231 whole entry, looked up): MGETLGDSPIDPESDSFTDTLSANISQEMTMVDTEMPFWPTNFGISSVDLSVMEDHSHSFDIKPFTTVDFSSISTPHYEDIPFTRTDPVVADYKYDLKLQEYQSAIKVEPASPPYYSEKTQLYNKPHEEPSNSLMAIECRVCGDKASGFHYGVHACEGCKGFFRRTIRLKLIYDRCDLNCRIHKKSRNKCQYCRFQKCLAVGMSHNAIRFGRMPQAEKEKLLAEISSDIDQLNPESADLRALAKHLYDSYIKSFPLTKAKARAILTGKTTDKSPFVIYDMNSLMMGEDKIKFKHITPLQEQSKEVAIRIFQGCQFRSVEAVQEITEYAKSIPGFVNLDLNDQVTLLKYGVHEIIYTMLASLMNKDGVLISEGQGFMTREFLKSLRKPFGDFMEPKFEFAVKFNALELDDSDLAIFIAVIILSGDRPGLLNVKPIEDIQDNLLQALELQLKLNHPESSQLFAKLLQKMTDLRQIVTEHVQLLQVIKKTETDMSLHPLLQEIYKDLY
Sequence of Aryl hydrocarbon receptor (Homo sapiens) (P35869 whole entry, looked up): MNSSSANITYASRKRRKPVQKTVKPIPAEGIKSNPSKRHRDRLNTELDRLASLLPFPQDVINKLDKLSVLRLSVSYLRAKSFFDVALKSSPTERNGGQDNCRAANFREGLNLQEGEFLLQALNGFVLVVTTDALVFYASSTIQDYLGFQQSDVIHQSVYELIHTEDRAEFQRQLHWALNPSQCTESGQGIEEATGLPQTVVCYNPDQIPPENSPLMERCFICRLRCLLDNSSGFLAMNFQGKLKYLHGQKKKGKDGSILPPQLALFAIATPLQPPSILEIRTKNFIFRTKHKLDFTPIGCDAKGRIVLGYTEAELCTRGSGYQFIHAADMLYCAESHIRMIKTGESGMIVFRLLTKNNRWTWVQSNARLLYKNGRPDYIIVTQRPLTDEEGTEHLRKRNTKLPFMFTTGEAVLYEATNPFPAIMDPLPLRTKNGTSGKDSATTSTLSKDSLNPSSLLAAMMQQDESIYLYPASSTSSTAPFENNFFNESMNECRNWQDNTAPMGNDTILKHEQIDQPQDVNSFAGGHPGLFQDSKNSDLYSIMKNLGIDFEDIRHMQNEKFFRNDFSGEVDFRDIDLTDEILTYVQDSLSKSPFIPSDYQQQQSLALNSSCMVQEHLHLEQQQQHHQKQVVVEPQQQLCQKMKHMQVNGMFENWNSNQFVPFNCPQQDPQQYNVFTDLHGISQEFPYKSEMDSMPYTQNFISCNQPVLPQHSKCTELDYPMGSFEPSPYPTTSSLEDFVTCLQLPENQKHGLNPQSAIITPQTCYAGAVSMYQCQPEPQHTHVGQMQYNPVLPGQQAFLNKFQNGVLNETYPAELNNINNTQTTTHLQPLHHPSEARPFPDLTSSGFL

For `N#CCc1cccc(C(F)(F)F)c1`, the Potency result in experiment [1], in experiment [2], in experiment [3], in experiment [4], in experiment [5] and in experiment [6] was “inactive” each time. The Potency result in experiment [7] and in [8] was “inactive” in each case. For the same compound, the outcome in experiment [9] was inactive.
In the case of `O=C(O)[C@@H]1[C@H]2C[C@H]3c4[nH]c5ccccc5c4CCN3C[C@@H]2CC[C@@H]1O`, the Potency result in experiment [1], in experiment [3], in experiment [5], in experiment [6], in experiment [7] and in experiment [8] was “inactive” throughout. Besides, the Potency in [2] is 7.17 µM (active).
In the case of `CC[C@H](C)[C@H](N)C(=O)O`, the Potency entry in [1], in experiment [2], in experiment [3], in experiment [4], in [5] and in [6] was “inactive” throughout. Further, in [9], the compound was called inactive.
As for `N#Cc1cc2ccccc2c2ccccc12`, the Potency result in [1], in [3], in [4], in experiment [5], in [7] and in experiment [8] was “inactive” each time. In [2], the Potency was 61.4 µM (active). Also, the compound was classed as inactive in experiment [9].
As to `CC(C)c1ccc2c(C(C)C)cc(C(C)C)c(S(=O)(=O)O)c2c1`, the Potency entry in experiment [1], in experiment [2], in experiment [3], in experiment [10], in experiment [5] and in experiment [8] was “inactive” in each case. In addition, in [9], the compound was called inactive.
`CCCCCc1ccc(N)cc1`: the Potency result in experiment [1], in experiment [2], in experiment [3], in [4], in [5] and in experiment [8] was “inactive” throughout. Besides, the outcome in experiment [9] was inactive.
Regarding `CC1(C)[C@H]2CC[C@]1(C)[C@H](O)C2`, the Potency result in experiment [1], in [2], in experiment [3], in experiment [5], in experiment [6] and in [7] was “inactive” in each case. The Potency entry in experiment [8] is “inactive”. Further, the outcome in experiment [9] was inactive.
As to `C=C(C)C(=O)OC(C)C`, the Potency entry in [1], in experiment [2], in experiment [3], in experiment [4], in experiment [5] and in [6] was “inactive” in each case. Besides, the Potency result in experiment [7] and in [8] was “inactive” each time.
As for `Cc1cc(O)ccc1N`, the results for the Potency in experiment [1], in experiment [2] and in [6] were 54.8 µM (active), 61.4 µM (active) and 21.8 µM (active), respectively. The Potency entry in [3], in experiment [5], in [7] and in experiment [8] was “inactive” throughout.
`CC/C(=C\C(=N/O)C(N)=O)C(C)[N+](=O)[O-]` (stereo not drawn): the Potency entry in experiment [1], in [2], in [3], in [4], in [5] and in experiment [7] was “inactive” throughout. Besides, the Potency result in [8] was “inactive”.
`Cc1ccc(C(C)c2ccc(C)c(C)c2)cc1C`: the Potency entry in [1], in experiment [2], in [3], in experiment [4], in experiment [5] and in [7] was “inactive” throughout. Moreover, the Potency entry in [8] is “inactive”. In [9], the call was inactive.
Consider `CN(C)CC[C@@H](c1ccc(Br)cc1)c1ccccn1`, for which the Potency result in experiment [1], in experiment [2], in experiment [3], in [4], in experiment [7] and in experiment [8] was “inactive” each time. Further, the compound was called inactive in experiment [9].
Take `O=C(O)c1cccc(N(Cc2cccnc2)c2ccc(OC(F)F)c(OC(F)F)c2)c1`: the Potency result in [1], in experiment [2], in [3], in experiment [5], in [7] and in [8] was “inactive” each time. Also, the outcome in [9] was inactive.
Take `CC(C(=O)O)c1ccc(-c2ccccc2)c(F)c1` (stereo not drawn): the Potency entry in experiment [1], in experiment [2], in experiment [3], in experiment [5], in [7] and in experiment [8] was “inactive” throughout. Further, the call in [9] was inactive.
As for `SC1CCCC1`, the Potency entry in [1], in experiment [2], in experiment [10], in experiment [4], in [5] and in experiment [6] was “inactive” in each case. The Potency entry in experiment [7] and in experiment [8] was “inactive” each time. In addition, the compound was called inactive in [9].

The values are drawn from PubChem BioAssay (Tox21).
